# From PubChem BioAssay
# Compounds with a hit are over-represented: about 9.9% of the library has one in this group of screens.
# MCF10A rerep – induces DNA re-replication in MCF 10a normal breast cells | MCF 10A DNA re-replication, Hoechst nuclear intensity, 48 h | Potency, µM (top dose mostly 46.1 µM), usual class: activators | actives 2.9% (n = 350,000); note: nearly all actives have a fitted effect of over 50% in size
# KB-V1 cytotox – KB-V1 MDR subline cytotoxicity | KB-V1 MDR cells viability, CellTiter-Glo, 72 h | Potency, µM (series often up to 46.1 µM), hits mostly cytotoxic | actives 3.4% (n = 400,000); note: nearly all actives have a fitted effect of over 60% in size
#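 Following 72 h at 37 degrees C with compound, KB-V1 cell viability was read by CellTiter-Glo luminescence, medium being phenol-red-free DMEM plus 10% FBS; concentration-response parameters came from normalized, curve-fitted qHTS data.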
# IL-1B inflam inh – inflammasome signaling inhibition, IL-1 beta readout. THP-1 LPS/ATP IL-1B secretion, AlphaLISA, 16 h; hits give low values. activity change, % at 57.5 µM. actives 4.7% (n = 360,000). AID 743279; in the data active = activity change below about -50%; inconclusive = mostly about -30% to -49%
#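 Secreted IL-1B measured by AlphaLISA bead assay after 16 h compound exposure of THP-1 cells; compounds (final up to 57.5 uM) added 1 h before LPS (250 ng/mL) and ATP (1.25 mM) stimulation; lower signal means less secretion.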
# SW480 rerep – DNA re-replication induction in SW480 cells; SW480 DNA re-replication, Hoechst DNA content imaging, 48 h; Potency, µM (titrated, usually from 46.1 µM), hits mostly activators; actives 1.8% (n = 340,000); note: nearly all actives have a fitted effect of over 55% in size
#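 Hoechst fluorescence of nuclei (405 nm excitation, 500-530 nm emission) measured by plate-scanning imager after 48 hr compound exposure at 37 C; re-replication scored as increased number of nuclei with elevated intensity.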
# KB-3-1 tox – kills parental KB-3-1 adenocarcinoma cells | KB-3-1 viability, CellTiter-Glo ATP luminescence, 72 h | Potency, µM (highest dose often 46.1 µM), actives largely listed as cytotoxic | actives 1.4% (n = 400,000) | AID 1347075; note: nearly all actives have a fitted effect of over 60% in size
#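 Viability of parental KB-3-1 cells, measured by CellTiter-Glo luminescence, followed a 72 h incubation at 37 °C with pinned compounds in phenol-red-free DMEM containing 10% FBS.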
# Hits are given with their value; – = inactive; ? = inconclusive; · = not tested or not shown; [ ] = another dose, or the depositor's remark. Unless noted, calls come from the whole dose curve; as a rule, active = well fitted curve in the direction sought with a large enough effect; inconclusive = small, poorly fitted or top-dose-only effect, or another doubt; inactive = no such curve, though single readings can be large; an effect the other way counts as inactive or inconclusive.
SMILES,MCF10A rerep,KB-V1 cytotox,IL-1B inflam inh,SW480 rerep,KB-3-1 tox
CCN1C(=O)[C@H]2[C@@H](c3ccc(-c4ccc(Cl)c(Cl)c4)c(OC)c3)N3CCCC[C@@]3(C(=O)OC)[C@H]2C1=O,–,?,–,–,21µM
CCC(COC)NCc1cn(-c2ccc(OC)cc2)nc1-c1cccc(F)c1 (stereo not given),–,5.2µM,-82,?,–
Cc1cccc(NC(=O)C2CCN(S(=O)(=O)c3cccs3)CC2)n1,–,23.1µM,–,–,–
CCOc1ccc(CNC(=O)C2CCCN(c3nn4cc(-c5ccc(OC)cc5)nc4s3)C2)cc1 (stereo not given),·,–,·,·,–
C[C@@H]1CN([C@@H](C)CO)C(=O)CCCn2nncc2CO[C@H]1CN(C)S(=O)(=O)c1ccccc1F,·,–,–,·,–
COC(=O)c1ccccc1NC(=S)N(Cc1ccc2c(c1)OCO2)Cc1cc2ccc(OC)cc2[nH]c1=O,–,–,–,–,–
C=CCc1ccccc1OCCNCc1ccccc1,–,–,-91.2,–,–
N=c1ccn(CC(=O)c2ccc(-c3ccccc3)cc2)cc1,–,–,-69.2,–,5.17µM
Nc1nnnn1/N=C/c1cc(Cl)ccc1O,–,?,–,–,–
Cc1csc2nc(COC(=O)c3ccc(F)cc3)cc(=O)n12,·,–,·,·,?
O=C1C=CC(O)(c2cc(=O)c3c(O)cc(O)cc3o2)C=C1,1.5µM,5.8µM,-104,4.1µM,?
C/C(=N\NC(N)=O)c1cccc(Cl)c1,–,?,–,–,–
CC(OC(=O)Cc1coc2ccc3ccccc3c12)C(=O)NC(N)=O (stereo not given),–,?,–,–,–
COc1cccc(CN2CCC2(C)C(=O)Nc2ccc(C)c(O)c2)c1F (stereo not given),·,?,-52,·,–
CCc1ccc(-c2cc(C(F)(F)F)n3nc(C(=O)Nc4c(C)nn(Cc5ccc(F)cc5)c4C)cc3n2)s1,?,?,?,8.2µM,?
CCOC(=O)c1ccc(N2CCOCC2)c(NC(=O)c2c(-c3ccccc3)noc2C)c1,10µM,?,–,21µM,5.8µM
CC(C)CNS(=O)(=O)c1ccc(Br)cc1N1CCC[C@@H]1CO,–,–,–,–,–
CN(C)CCSc1nc(-c2ccccc2)nc2c1CCC2,–,–,–,–,–
CCC(C)Nc1nc(Cl)nc(N(C#N)CN2C(=O)c3ccccc3S2(=O)=O)n1 (stereo not given),?,–,-66,?,–
Cc1cccc(C2=NN(c3ccccc3)[C@@H](C(=O)N3CCOC3=O)[C@@H]2c2ccccc2)c1,?,–,–,16.4µM,–
O=C1c2sc3nc4n(c(=O)c3c2CCC1Br)CCCCC4 (stereo not given),–,–,-93,?,–
O=C(Nc1nc(-c2ccc3c(c2)OCCO3)cs1)C1CC(=O)N(c2ccc3c(c2)OCCO3)C1 (stereo not given),·,–,·,·,?
COc1cccc(CNC(=O)Cn2nc(N3CCN(c4ccccc4OC)CC3)ccc2=O)c1,·,–,·,·,–
CCCCCCn1cc(CN2CC(N3CCN(CCO)CC3)CS2(=O)=O)nn1 (stereo not given),·,–,–,·,–
CC1(C(=O)NCc2ccco2)Cc2c(-c3cccc(C(N)=O)c3)ccnc2O1 (stereo not given),·,–,-57.4,·,10.3µM
SMILES,MCF10A rerep,KB-V1 cytotox,IL-1B inflam inh,SW480 rerep,KB-3-1 tox
CC(=O)OC1CCC2C3CCc4cc(O)ccc4C3CCC12C (stereo not given),?,18.4µM,–,?,–
CC(=O)c1cccc(NC(=O)c2ccc(-c3ccccc3[N+](=O)[O-])o2)c1,18.4µM,?,?,–,–
O=C(COCc1cc(-c2ccc3c(c2)OCO3)on1)NCc1ccc(F)cc1,·,–,·,·,–
CCOc1ccc(/C=C/C(=O)CCC(=O)O)cc1,–,–,–,–,–
Cc1c(NC(=O)C(F)(F)F)ccc2nc3c(=O)n(C)c(=O)n(C)c3nc12,·,13µM,·,·,–
Cc1ccc2nc(-c3ccc(NS(C)(=O)=O)cc3)cc(-c3ccccc3)c2c1,?,–,–,–,–
Cn1c(=O)c2c(nc(NCc3ccco3)n2CC(O)COc2ccccc2)n(C)c1=O (stereo not given),–,2.6µM,–,–,?
CCN(CC)S(=O)(=O)c1ccc(C)c(C)c1,–,–,–,–,–
O=C(Nc1ccc(F)cc1)N1CCN(c2nc3ccccc3s2)CC1,–,–,-53,–,–
COC(=O)[C@@]12OC[C@]34[C@H]([C@@H](O)[C@@H]1O)[C@@]1(C)C(=O)C(O[C@@H]5OC(CO)[C@@H](O)[C@@H](O)[C@@H]5O)=C[C@@H](C)[C@@H]1C[C@H]3OC(=O)[C@H](OC(=O)/C=C(\C)C(C)(C)OC(C)=O)[C@@H]24 (stereo not given in full),–,–,-56.0,–,?
Cc1cc(C=O)c(C)n1-c1ccc2c(c1)OCO2,–,–,–,–,–
O=C1CC(c2nc3ccccc3n2CCCCOc2ccccc2)CN1c1ccccc1Cl (stereo not given),·,–,·,·,?
O=C1N(Cc2cccc(Cl)c2)C[C@@H]2C[C@@H](c3cccn3-c3cccnc3)N3CCC[C@@]123,?,?,-56,–,?
CC(C)C(NS(=O)(=O)c1cccc(C(F)(F)F)c1)C(=O)O (stereo not given),–,–,–,–,–
CCCCCCCCSc1nnc(/N=C/N(C)C)s1,–,–,–,?,–
Cc1ccc2c(=O)c(C(=O)c3ccc(Cl)cc3)cn(CC(=O)Nc3ccc4c(c3)OCCO4)c2n1,·,–,·,·,–
Brc1ccccc1OCCNCc1ccccc1,–,–,-80.5,–,–
COc1ccc(C(CNC(=O)CSc2ccccc2F)N2CCOCC2)cc1 (stereo not given),–,–,–,–,–
COc1ccc(N(C)C(=O)CCC(=O)Nc2ccc3nc(N4CCOCC4)cc(C)c3c2)c(OC)c1,?,16.4µM,–,–,?
CC1CCN(C(=O)CSc2nnc3c(n2)[nH]c2ccccc23)CC1,–,16.4µM,–,–,?
CCCCC1CCC(c2ccc(C(N)=O)cc2)CC1 (stereo not given),–,?,–,–,–
O=C(COC(=O)Cn1[nH]c(=O)c2ccccc2c1=O)NNC(=O)c1ccccc1,–,–,–,?,–
Nc1ccc2c(c1)C(=O)c1cc(N)c(Cl)cc1-2,–,–,–,–,–
O=C1S/C(=C/c2ccccc2F)C(=O)N1CCN=C1NS(=O)(=O)c2ccccc21,–,–,-97,–,–
COc1cccc(/C=C/c2nc(S(=O)(=O)c3ccccc3)c(N(C)C)o2)c1,12µM,–,?,?,–
SMILES,MCF10A rerep,KB-V1 cytotox,IL-1B inflam inh,SW480 rerep,KB-3-1 tox
COc1ccc(NC(=O)/C(C#N)=C/c2c(C)nn(-c3ccc(F)cc3)c2Cl)cc1Cl,?,–,-55,?,–
Cc1ccc(N/N=C(\C#N)C(=N)N2CCCCCC2)cc1,–,–,–,–,–
Cc1cc(C)c(C#N)c(OCC(=O)c2ccc(Br)cc2)n1,?,5.8µM,–,?,–
O=C(c1cc(C2CC2)nn1-c1ccccc1)N1CCN(c2ccccc2O)CC1,–,–,?,–,–
CCCc1cc(C(=O)Nc2cccc(-c3nn[nH]n3)c2)sc1C,·,–,–,·,–
COc1ccc(NC(=O)C(=O)NCCC2CCCCN2S(=O)(=O)c2ccccc2)cc1 (stereo not given),?,?,–,15µM,4.6µM
CCCCOC(=O)COc1ccc(Cl)cc1Cl,–,–,–,–,–
CSCCC(NC(=O)c1cccc(C)c1)C(=O)NCc1cccs1 (stereo not given),–,–,–,–,–
